A selection: hits, their analogues and other compounds. The true share with any hit is near 4.4%.
12-hLO inh – 12-hLO (ALOX12) enzyme inhibition; P18054; purified 12-hLO, xylenol orange hydroperoxide absorbance; Potency, µM (series often up to 57.1 µM), hits mostly inhibitors; 150,000 compounds, 0.12% hits; AID 1452; note: nearly all actives have a fitted effect of over 55% in size
Target sequence (P18054 whole entry, looked up): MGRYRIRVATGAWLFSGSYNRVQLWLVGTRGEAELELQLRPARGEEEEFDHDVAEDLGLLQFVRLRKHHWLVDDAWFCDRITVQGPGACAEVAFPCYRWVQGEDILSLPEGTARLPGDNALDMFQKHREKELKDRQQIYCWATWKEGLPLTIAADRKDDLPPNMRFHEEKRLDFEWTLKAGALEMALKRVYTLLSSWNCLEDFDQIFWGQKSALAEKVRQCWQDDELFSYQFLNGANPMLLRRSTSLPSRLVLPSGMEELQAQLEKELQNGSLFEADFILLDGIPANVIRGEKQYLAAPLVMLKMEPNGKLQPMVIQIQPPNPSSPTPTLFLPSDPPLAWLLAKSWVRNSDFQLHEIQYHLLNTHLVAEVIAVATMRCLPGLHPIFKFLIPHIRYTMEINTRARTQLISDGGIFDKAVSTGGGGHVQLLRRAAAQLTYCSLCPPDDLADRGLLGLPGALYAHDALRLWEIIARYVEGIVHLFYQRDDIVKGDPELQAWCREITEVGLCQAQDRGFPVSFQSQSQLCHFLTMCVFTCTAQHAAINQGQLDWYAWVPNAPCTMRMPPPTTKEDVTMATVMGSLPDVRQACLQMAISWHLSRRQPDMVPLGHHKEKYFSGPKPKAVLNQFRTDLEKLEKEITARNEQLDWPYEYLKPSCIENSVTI
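Purified human 12hLO (150 nM final) was preincubated with compounds for 15 min at room temperature in 25 mM Hepes pH 7.0, 0.01% Triton X-100, then reacted with 40 uM arachidonic acid for 30 min. Hydroperoxide was detected with ferrous iron/xylenol orange.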
HPGD inh – blocks human HPGD enzyme activity; P15428; AID 894; purified HPGD, NADH fluorescence kinetic, PGE2 substrate; Potency, µM, most hits filed as inhibitors; 150,000 compounds, 4.3% hits; active = well fitted inhibition curve with a large enough effect, not every such curve was filed as active; inconclusive = small, poorly fitted or top-dose-only effect, or another doubt; inactive = no such curve, though single readings can be large or run the other way
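20 nM HPGD preincubated 15 min at room temperature with compound in 50 mM Tris-HCl pH 8, 0.01% Tween 20. Started with 1 mM NAD+ and 30 uM prostaglandin E2; NADH fluorescence (360/450 nm) read 5 times over 30-s intervals, last minus first.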
p53ts 39C tox – cytotoxicity in p53ts cells at nonpermissive temperature; 130,000 compounds, 1.5% hits; AID 902; H1299-p53A138V viability at 39C, ATP luminescence, 24 h; Potency, µM (highest dose often 46.1 µM), hits mostly cytotoxic; note: nearly all actives have a fitted effect of over 55% in size
p53ts 32C tox – cytotoxicity in p53ts cells at permissive temperature; H1299-p53A138V at 32C, ATP luminescence viability, 24 h; Potency, µM (highest dose often 46.1 µM), hits mostly cytotoxic; 130,000 compounds, 0.93% hits; AID 924; note: nearly all actives have a fitted effect of over 55% in size
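ATP-content luminescence (ATPlite) read-out after 24 h compound exposure at 32C in H1299-p53A138V cells (600/well). Tested up to 46 uM. Normalized to DMSO (0%) and 100 uM tamoxifen (100% killing); Hill-fit AC50.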
A number is an active result; i = inactive; ? = inconclusive; nt = not tested or not shown; ! = not confirmed by another sample; [ ] = dose if it differs, or a comment. Unless noted, calls come from the whole dose curve; as a rule, active = well fitted curve in the direction sought with a large enough effect; inconclusive = small, poorly fitted or top-dose-only effect, or another doubt; inactive = no such curve, though single readings can be large; an effect the other way counts as inactive or inconclusive.

SMILES	12-hLO inh	HPGD inh	p53ts 39C tox	p53ts 32C tox
CC(=O)Nc1ccc(C(=O)NCCc2ccccc2)cc1	i	?	nt	nt
CCc1ccc(NC(=O)c2ccc3c(c2)N(Cc2ccc(C)cc2)CCS3)cc1	nt	nt	i	i
Cc1nn(Cc2ccccc2)c2c1C(c1ccc(Cl)cc1)C(C#N)=C(N)O2 (stereo unspecified)	i	1µM	i	i
COc1cccc(-c2cncnc2NCc2ccccc2)c1	i	14µM	i	i
COc1ccc(NC(=O)CSc2ccccn2)cc1	i	25µM	i	i
O=C1/C(=C/c2ccccc2)Nc2ccccc21	i	18µM	nt	nt
CCCCCCS(=O)Cc1ccccc1 (stereo unspecified)	i	i	i	i
COc1ccc(Cn2cc(C(=O)c3ccc(C)c(C)c3)c(=O)c3ccccc32)cc1	nt	nt	i	i
C=CCNC(=O)CCCOc1cc(C)ccc1C	i	14µM	i	i
CN(Cc1ccccc1)S(=O)(=O)c1cccc2cccnc12	i	22.4µM	nt	nt
CCC(C(=O)N1CCN(c2ccccc2F)CC1)n1nc(C)c2sc3ccccc3c2c1=O (stereo unspecified)	nt	nt	i	i
O/N=C1/CCCSc2ccccc21	i	11µM	i	i
Cc1ccc(NC(=O)N2CCCN(Cc3ccc(F)cc3)C2)cc1C	?	i	i	i
Cn1nnc2cc(C(=O)N3CCCCCC3)ccc21	i	3.16µM	i	i
COC(=O)c1ccc(Cl)cc1NC(=O)N1CCCn2nc(C)cc21	nt	nt	?	i
COC(=O)NC(CC(C)=O)c1cccc(C(F)(F)F)c1 (stereo unspecified)	nt	nt	i[9.22 µM]	i[9.22 µM]
N#Cc1c(-c2ccccc2)nc(SCC(=O)N(c2ccccc2)c2ccccc2)[nH]c1=O	i	28µM	i	nt
CCC(=O)/C=C1/Sc2ccccc2N1CC	i	28µM	i	i
CCn1c(=O)c([N+](=O)[O-])c(NCCc2ccc(OC)c(OC)c2)c2ccccc21	i	8.9µM	nt	nt
CCN1c2ccccc2-c2nc(SCC(=O)Nc3cccc(C)c3C)ncc2S1(=O)=O	nt	nt	i	i
CCc1ccc(NC(=O)CSCCO)cc1	i	20µM	nt	nt
CCCC[C@@H]1C[C@H]1C(NC(=O)c1ccccc1)c1ccccc1 (stereo partly specified)	i	i	i	i
c1ccc(Cc2nnc3sc(-c4cccs4)nn23)cc1	i	8.9µM	i	i
O=C(CSc1nc2ccccc2s1)c1cc2ccccc2o1	i	22µM	nt	nt
O=NC1=C(c2c(O)[nH]c3ccccc23)CCCC1	i	i	i	i
SMILES	12-hLO inh	HPGD inh	p53ts 39C tox	p53ts 32C tox
CCCOC(=O)c1cc(-c2ccc(C=O)o2)ccc1Cl	i	i	nt	nt
Cc1c(Cl)cccc1NC(=O)c1cc(-c2cccs2)on1	nt	nt	i	i
CC(=O)c1cccc(NC(=O)Nc2ccc3c(c2)N(C)C(=O)CS3)c1	i	i	20µM	?
CCOCCCNc1ncnc2c1cnn2-c1ccc(C)c(C)c1	nt	nt	?	i
CCCCNC(=O)CCCn1c(=S)[nH]c2cc3c(cc2c1=O)OCO3	i	16µM	i	i
Cc1ccn2c(Nc3ccc(C(C)C)cc3)c(-c3cccnc3)nc2c1	nt	nt	25.1µM	i
COc1ccc(-c2ccc(=O)n(CC(=O)Nc3ccc(N(C)C)cc3)n2)cc1	nt	nt	i	i
CCN(CC)C1=CC(=O)OC12CCCCC2	i	35.5µM	i	i
N#CCCn1c(=O)cnc2cnc(N3CCOCC3)nc21	i	?	?	i
CCOc1ccc(OCc2ccc(C(=O)N3CCOCC3)cc2)cc1	i	15.8µM	i	i
CC(C)CC(=O)NCc1ccc(F)cc1	i	16µM	nt	nt
OC[C@@H]1O[C@@H](n2cnc3c(SCc4ccccc4)ncnc32)[C@@H](O)[C@H]1O	i[11.4 µM]	i	i[9.22 µM]	i[9.22 µM]
CCCCNc1nc(Oc2ccc(OCC(N)=O)nn2)nc(N2CCOCC2)n1	nt	nt	i	i
COc1ccc(CC(=O)N2CCOCC2)cc1	i	i	i	i
COc1ccc(CCNC(=S)NC(=O)c2ccccc2)cc1OC	14.1µM	25.1µM	nt	nt
COc1ccc2c(c1)CC(NC(=O)Nc1cc(Cl)ccc1OC)CO2 (stereo unspecified)	nt	nt	i	i
c1ccc(Cc2nnc3sc(-c4cccnc4)nn23)cc1	i	14µM	i	i
CCCCSCCCNC(=O)c1c[nH]c2ccc(S(=O)(=O)Nc3cccc(OC)c3)cc2c1=O	nt	nt	i	i
CCc1nnc(NS(=O)(=O)c2ccc(N=Cc3c(C)[nH]n(-c4ccc(Cl)cc4)c3=O)cc2)s1	i	?	nt	nt
O=C(c1ccccc1Cl)N1CCCC(c2nc3c(nnn3Cc3ccc(F)cc3F)c(=O)[nH]2)C1 (stereo unspecified)	nt	nt	i	i
Cc1ccc(CNC(=O)COc2ccc(C(=O)c3ccc(F)cc3)cc2)cc1	i	40µM	nt	nt
Clc1ccc(-n2nnnc2Sc2ncnc3sccc23)cc1	nt	nt	20µM	?
O=C(CSc1ncnc2sc3c(c12)CCCC3)c1ccco1	i	?	i	i
COc1c(O)cc2c(=O)oc3c(OC)c(O)cc4c(=O)oc1c2c34	nt	5.01µM	nt	nt
Cc1csc2nc(-c3cccc(NC(=O)c4ccccc4Cl)c3)cn12	nt	nt	?	i
SMILES	12-hLO inh	HPGD inh	p53ts 39C tox	p53ts 32C tox
O=C(/C=C/c1ccc2c(c1)OCO2)c1cccs1	i	?	20µM	16µM
CCn1cc(C(=O)N(C)c2ccc(C(C)C)cc2)c2cc(OC)c(OC)cc2c1=O	nt	nt	i	i
Cc1nc2sc3c(c2c2nnc(SCC(=O)NCc4ccco4)n12)CCCC3	i	28µM	i	i
CC(C)CC(=O)Nc1ccc(Nc2ccccc2)cc1	i	11µM	i	i
CCOC(=O)c1ccccc1NC(=O)COC(=O)CC(C)(C)CC1=NS(=O)(=O)c2ccccc2N1	nt	nt	i	i
CCN1CCN(c2nc(C)nc3c2sc(=S)n3C)CC1	i	10µM	i	i
Cc1ccc(-n2ncc3c(N(CC(C)C)CC(C)C)ncnc32)c(C)c1	nt	nt	i	i
c1ccc2oc(C3=NNC(=NC4CC4)SC3)cc2c1	i	?	nt	nt
O=C(CCS(=O)(=O)c1cccc2nonc12)Nc1cccc(F)c1	nt	nt	i	i
CC(C)C(=O)Nc1ccc(NC(=O)c2ccccn2)cn1	i	nt	13µM	7.9µM
CCOc1ccc(/C=C/C(=O)c2cc(Br)ccc(=O)c2O)cc1	i	?	nt	nt
C[C@@H](CN1CCC(Cc2ccccc2)CC1)[C@H](O)c1ccc(O)cc1	i	nt	i	i
CCCC(=O)Nc1ccc(C(=O)N2CCCC2)cc1	i	14µM	i	i
O=C(O)C1=C/C(=C(/c2ccccc2)c2cc(C(=O)O)c(O)c3ccccc23)c2ccccc2C1=O	i[11.4 µM]	i	i[9.22 µM]	i[9.22 µM]
Cc1ccc(OCCCC(=O)NCc2ccco2)cc1	i	25.1µM	nt	nt
CCCCS(=N)(=O)CC[C@H](N)C(=O)O (stereo partly specified)	nt	i	nt	nt
OCCN1CCN(CCCN2c3ccccc3Sc3ccc(Cl)cc32)CC1	i	i	10µM!	16µM!
